Only some compounds are listed: those with a hit (about 2.3% of all), similar ones and a draw of the others.
CHO-K1 Ca PAM = M1 PAM counterscreen hit in parental CHO-K1 cells; ATP EC20, Fluo-8 calcium fluorescence; 0% at ATP EC20, 100% at ATP max; activation, % at 3 µM; 0.02% of 360,000 active;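 active = activation above the run cutoff, the mean activation of all test compounds plus 3 SD, cut at about 40% in these data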;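 note: peak over basal fluorescence ratio in a 140 s read after ATP addition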
CHRM1 PAM = potentiates human M1 receptor response to acetylcholine. 0.088% of 360,000 active. activation, % at 3 µM. P11229. CHO-K1 hM1, Fluo-8 calcium fluorescence, ACh EC20; 0% = ACh EC20, 100% = maximal ACh; in the data active = activation above about 19%, passing the limit was not always enough
Target sequence (P11229 whole entry, looked up): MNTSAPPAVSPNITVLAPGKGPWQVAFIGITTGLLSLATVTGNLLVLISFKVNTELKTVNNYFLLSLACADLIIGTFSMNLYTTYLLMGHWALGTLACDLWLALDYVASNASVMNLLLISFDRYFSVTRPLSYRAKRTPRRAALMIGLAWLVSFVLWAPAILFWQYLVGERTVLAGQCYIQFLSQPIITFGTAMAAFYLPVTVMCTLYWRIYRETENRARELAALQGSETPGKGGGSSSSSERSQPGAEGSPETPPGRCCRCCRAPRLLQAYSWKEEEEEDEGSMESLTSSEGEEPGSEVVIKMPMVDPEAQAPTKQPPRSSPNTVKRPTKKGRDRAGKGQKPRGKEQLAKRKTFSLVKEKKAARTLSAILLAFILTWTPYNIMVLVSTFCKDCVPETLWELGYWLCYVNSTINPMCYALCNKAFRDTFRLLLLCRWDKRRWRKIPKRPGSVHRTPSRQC
CHO-K1 Ca ag = counter-screen for M1 agonists: effect in parental CHO-K1 cells. activation, % at 3 µM. 0.48% of 360,000 active. AID 602248. Fluo-8 calcium fluorescence; scaled to maximal ATP response, vehicle zero; in the data active = activation above about 15%;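 note: untransfected CHO-K1 host cells lacking M1 receptor as counterscreen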
CHRM1 agonist = human M1 muscarinic receptor agonism. CHO-K1 hM1, Fluo-8 calcium fluorescence, agonist mode; 0% DMSO, 100% acetylcholine EC100. activation, % at 3 µM. 0.33% of 360,000 active. AID 588814;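 active = activation above the run's mean compound activation plus 3 SD, cut at about 16% in these data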;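 note: peak over basal fluorescence ratio within a 140 s kinetic read after compound addition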
CHO-K1 Ca antag = M1 antagonist counterscreen hit in parental CHO-K1 cells; 0.6% of 360,000 active; ATP-induced calcium, Fluo-8 fluorescence; AID 602250; inhibition, % at 3 µM;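 active = inhibition above a per-plate cutoff, the plate's mean sample inhibition plus 3 SD, cut at about 24% in these data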;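 note: 0% = DMSO plus EC80 ATP and 100% = DMSO alone without ATP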
CHRM1 antagonist = antagonists of human M1 muscarinic receptor; P11229; CHO-K1 hM1, Fluo-8 calcium fluorescence, ACh EC80 antagonist; inhibition, % at 3 µM; 1.3% of 360,000 active;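 active = percent inhibition above its own plate's cutoff, namely the mean of that plate's compound wells plus 3 SD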;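 note: peak over basal fluorescence ratio during 140 s after agonist addition; 0% = ACh EC80 plus DMSO and 100% = DMSO alone without agonist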
* marks the source's active call; other numbers are inactive results; / = not tested or not shown; ! = a repeat was not active.

SMILES	CHO-K1 Ca PAM	CHRM1 PAM	CHO-K1 Ca ag	CHRM1 agonist	CHO-K1 Ca antag	CHRM1 antagonist
Cc1ccccc1Nc1nc(N)nc(CSc2nc3ccccc3c(=O)n2C)n1	-2	-13	18*	8	29*	31
COc1ccc(/C=N/Nc2nc(-c3cccnc3)nc3ccccc23)cc1OC	1	-16	5	0	2	26
CC(=O)OCC1(C)CN(c2ccccc2)NC1=O (stereo not drawn)	-2	-1	0	-3	2	11
CCc1ccc(CN2CCC(Oc3ccc(C(=O)N4CCCCC4)cc3)CC2)cc1	2	-21	4	-5	-8	42*
CCCn1cc(CN2CCCC(C(=O)c3cccc(OC(C)C)c3)C2)c(C)n1 (stereo not drawn)	11	-28	4	-11	-1	39*
Cc1ccc(NC(=O)COc2ccc(N(C)C(=O)C(C)(C)C)cc2)cc1S(=O)(=O)N1CCCCC1	-22	-17	16*	2	29*	53*
Cc1ccc(NS(=O)(=O)c2ccc(C(=O)N3CC(C)OC(C)C3)cc2)cc1 (stereo not drawn)	-21	-6	33*	39*	2	11
O=C(CCCc1nc2ccccc2s1)NCc1ccccc1	15	8	9	-7	3	1
Cc1ccc2nc(-c3ccccc3)nn2c1	9	1	0	-1	-4	-2
COc1ccc2cc(C(=O)C3CCCN(C(=O)CCc4cnn(C)c4)C3)ccc2c1 (stereo not drawn)	13	5	5	-6	1	-4
O=C(Nc1cccc(Cl)c1)Nc1nc(-c2ccc(Cl)cc2)cs1	4	-5	5	3	22	30*
CCOc1ccc(C(=O)Cn2cnc3ccccc3c2=O)cc1	-2	-12	2	-8	-19	28*
CCc1noc(C)c1C(=O)OCC(=O)c1ccccc1OC	-7	-1	0	-3	-9	10
O=C(COc1ccc2ccccc2c1)Nc1ccncc1	0	-3	14	0	24*	18
O=C(NC(=S)NNC(=O)c1cccs1)c1ccc(Br)o1	0	-4	14	33*	-6	-16
N#Cc1c(SCC(N)=O)nc(-c2ccccc2)c2c1CCCC2	21	5	0	-4	-11	-2
CCn1c(SCC(=O)N/N=C/c2ccc(C)o2)nnc1-c1ccccc1	-7	-6	-1	-5	28*	8
COC(=O)[C@]12CCCCC=C1N(Cc1ccc(Cl)cc1Cl)C(=O)[C@H](CC(=O)N1CCN(C(=O)c3ccco3)CC1)C2	4	/	4	/	10	/
Cc1ccc(C(=O)N2CCCC2)cc1S(=O)(=O)Nc1cccc(C)c1C	6	-2	1	-6	-19	1
C=C(C)c1ccccc1	3	3	0	-3	-14	-4
COc1ccc(S(=O)(=O)c2nnn(-c3cccc(Cl)c3)c2N)cc1	-16	-4	2	11	25*	2
CC1CCC(C(C)C)C(OC(=O)Cn2c(-c3ccccc3)[n+](C)c3ccccc32)C1 (stereo not drawn)	14	-17	6	-7	12	43*!
CN(CCO)C(=O)C1CCN(c2ncc(C(F)(F)F)cc2Cl)CC1	23	0	4	-5	-8	4
CCCCCCCCCCOC(=O)Cn1c(COc2ccc(Cl)cc2)[n+](C)c2ccccc21	14	-20	13	-4	1	43*
CN1CCCN(S(=O)(=O)c2ccccc2)CC1	-11	-22	1	-12	-15	33*
SMILES	CHO-K1 Ca PAM	CHRM1 PAM	CHO-K1 Ca ag	CHRM1 agonist	CHO-K1 Ca antag	CHRM1 antagonist
Cc1cc(O)c(C(=O)/C=C/c2ccccc2Br)c(=O)o1	8	8	18*	0	6	-5
CCCCOc1ccc(Br)cc1/C(C)=N/NC1=NCCN1	8	-22	1	-4	2	73*
Cc1ccc(NC(=O)COc2cccc(C)c2C)cc1S(=O)(=O)N1CCCCCC1	-1	-8	2	-2	8	15
CCOC(=O)c1ccc(N2C(=O)CC(N3CCCC(C)C3)C2=O)cc1 (stereo not drawn)	9	2	1	-3	-28	-8
Cc1noc(COc2ccccc2OCC(N)=O)n1	19	12	16*	-3	-1	-10
NC(=O)c1ccsc1NC(=O)COC(=O)Cc1ccsc1	7	-1	6	5	-2	-4
FC(F)(F)c1cc(Cl)c2nc(-c3ccc(Cl)cc3)c(Cc3ccsc3)n2c1	-9	/	0	/	31*	/
CC(C)(C#CCN1CCCCC1)OCCOC(c1ccccc1)c1ccccc1	8	-26	0	-9	-10	99*
Cc1ccccc1-c1cc(C(=O)NCc2cccc(C(F)(F)F)c2)n(CC2CC(c3cccnc3)=NO2)n1 (stereo not drawn)	4	-17	3	-9	15	16
C[C@@H]1ON(C)[C@H]2C[C@H]3c4[nH]c5ccccc5c4CCN3C(=O)[C@@H]12	1	1	0	-3	-2	-4
COc1ccc(NC(=O)CN2C(=O)COc3ccc(S(=O)(=O)N4CCCCC4)cc32)c(OC)c1	11	8	0	-5	-6	-8
COc1ccccc1Nc1ccc(NS(=O)(=O)c2ccc(C(C)=O)cc2)cc1	-15	-1	7	3	-10	-1
S=C(NCCc1ccccc1)Nc1cccc2cnccc12	-23	-2	12	1	32*	28
CCN(CC)c1ccc(/C=C2\C(=O)c3ccc(C(=O)O)cc3C2=O)cc1	-7	-29	38*	126*	22	62*
CC(=O)c1ccc(NC(=O)CSc2ccc(-c3ccc(-n4cccn4)cc3)nn2)cc1	-11	4	1	-1	-4	-14
CCCC(C)C(=O)Nc1ncc(S(=O)(=O)c2ccc([N+](=O)[O-])cc2)s1 (stereo not drawn)	6	-5	36*	40*	14	28
Cc1cccc(C)c1OCc1nnc(SCC(=O)Nc2nccs2)o1	11	-17	3	0	-1	25*
CN1CCN(S(=O)(=O)c2cccc(C(=O)NCCC3=CCCCC3)c2)CC1	5	13	1	-6	9	-12

From PubChem
